# Assay results: the supplement of paper PMC4466140
# Biological target: ScBbc1
# Test: SPOT peptide array binding signal intensity (averaged, normalized) (arbitrary units (background-subtracted, floor 0; scale differs between SH3 domains)); higher = stronger binding of the SH3 domain to the peptide
# Method in brief: (§1)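 Four yeast species supplied the SH3 domains, which were expressed as GST fusions in E. coli BL21(DE3) and purified on glutathione Sepharose. Incubation with cellulose membranes carrying synthetic 15-mer peptides, cysteines exchanged for serines, ran overnight at 4°C at 10 μg/ml in TBS-based blocking buffer. Binding signal is reported as normalized, background-subtracted spot intensity averaged over replicates, in arbitrary units not shared between domains.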
row,Binder,SPOT peptide array binding signal intensity
1,VNIPSPSSSPPPIPK,1

# Biological target: ScBem1-D1
# Test: as above
# Method in brief: as §1
row,Binder,SPOT peptide array binding signal intensity
1,VNIPSPSSSPPPIPK,≤ 0

# Biological target: ScBzz1-D1
# Test: as above
# Method in brief: as §1
row,Binder,SPOT peptide array binding signal intensity
1,VNIPSPSSSPPPIPK,≤ 0

# Biological target: ScBzz1-D2
# Test: as above
# Method in brief: as §1
row,Binder,SPOT peptide array binding signal intensity
1,VNIPSPSSSPPPIPK,6

# Biological target: ScCyk3
# Test: as above
# Method in brief: as §1
row,Binder,SPOT peptide array binding signal intensity
1,VNIPSPSSSPPPIPK,≤ 0

# Biological target: ScFus1
# Test: as above
# Method in brief: as §1
row,Binder,SPOT peptide array binding signal intensity
1,VNIPSPSSSPPPIPK,≤ 0

# Biological target: ScHof1
# Test: as above
# Method in brief: as §1
row,Binder,SPOT peptide array binding signal intensity
1,VNIPSPSSSPPPIPK,≤ 0

# Biological target: ScHse1
# Test: as above
# Method in brief: as §1
row,Binder,SPOT peptide array binding signal intensity
1,VNIPSPSSSPPPIPK,35

# Biological target: ScLsb1
# Test: as above
# Method in brief: as §1
row,Binder,SPOT peptide array binding signal intensity
1,VNIPSPSSSPPPIPK,≤ 0

# Biological target: ScLsb2
# Test: as above
# Method in brief: as §1
row,Binder,SPOT peptide array binding signal intensity
1,VNIPSPSSSPPPIPK,≤ 0

# Biological target: ScLsb3
# Test: as above
# Method in brief: as §1
row,Binder,SPOT peptide array binding signal intensity
1,VNIPSPSSSPPPIPK,≤ 0

# Biological target: ScLsb4
# Test: as above
# Method in brief: as §1
row,Binder,SPOT peptide array binding signal intensity
1,VNIPSPSSSPPPIPK,≤ 0

# Biological target: ScMyo3
# Test: as above
# Method in brief: as §1
row,Binder,SPOT peptide array binding signal intensity
1,VNIPSPSSSPPPIPK,3090

# Biological target: ScMyo5
# Test: as above
# Method in brief: as §1
row,Binder,SPOT peptide array binding signal intensity
1,VNIPSPSSSPPPIPK,2780

# Biological target: ScNbp2
# Test: as above
# Method in brief: as §1
row,Binder,SPOT peptide array binding signal intensity
1,VNIPSPSSSPPPIPK,6

# Biological target: ScPex13
# Test: as above
# Method in brief: as §1
row,Binder,SPOT peptide array binding signal intensity
1,VNIPSPSSSPPPIPK,≤ 0

# Biological target: ScRvs167
# Test: as above
# Method in brief: as §1
row,Binder,SPOT peptide array binding signal intensity
1,VNIPSPSSSPPPIPK,≤ 0

# Biological target: ScSho1
# Test: as above
# Method in brief: as §1
row,Binder,SPOT peptide array binding signal intensity
1,VNIPSPSSSPPPIPK,1.5

# Biological target: ScSla1-D1-D2
# Test: as above
# Method in brief: as §1
row,Binder,SPOT peptide array binding signal intensity
1,VNIPSPSSSPPPIPK,2.5

# Biological target: ScSla1-D3
# Test: as above
# Method in brief: as §1
row,Binder,SPOT peptide array binding signal intensity
1,VNIPSPSSSPPPIPK,≤ 0

# Biological target: SpAbp1-D1
# Test: as above
# Method in brief: as §1
row,Binder,SPOT peptide array binding signal intensity
1,VNIPSPSSSPPPIPK,1

# Biological target: SpBbc1
# Test: as above
# Method in brief: as §1
row,Binder,SPOT peptide array binding signal intensity
1,VNIPSPSSSPPPIPK,≤ 0

# Biological target: SpBzz1-D1
# Test: as above
# Method in brief: as §1
row,Binder,SPOT peptide array binding signal intensity
1,VNIPSPSSSPPPIPK,80.5

# Biological target: SpBzz1-D2
# Test: as above
# Method in brief: as §1
row,Binder,SPOT peptide array binding signal intensity
1,VNIPSPSSSPPPIPK,≤ 0

# Biological target: SpCyk3
# Test: as above
# Method in brief: as §1
row,Binder,SPOT peptide array binding signal intensity
1,VNIPSPSSSPPPIPK,1

# Biological target: SpHof1
# Test: as above
# Method in brief: as §1
row,Binder,SPOT peptide array binding signal intensity
1,VNIPSPSSSPPPIPK,≤ 0

# Biological target: SpHof1-2
# Test: as above
# Method in brief: as §1
row,Binder,SPOT peptide array binding signal intensity
1,VNIPSPSSSPPPIPK,≤ 0

# Biological target: SpHof1-3
# Test: as above
# Method in brief: as §1
row,Binder,SPOT peptide array binding signal intensity
1,VNIPSPSSSPPPIPK,≤ 0

# Biological target: SpHse1
# Test: as above
# Method in brief: as §1
row,Binder,SPOT peptide array binding signal intensity
1,VNIPSPSSSPPPIPK,43

# Biological target: SpLsb1
# Test: as above
# Method in brief: as §1
row,Binder,SPOT peptide array binding signal intensity
1,VNIPSPSSSPPPIPK,≤ 0

# Biological target: SpLsb4
# Test: as above
# Method in brief: as §1
row,Binder,SPOT peptide array binding signal intensity
1,VNIPSPSSSPPPIPK,≤ 0

# Biological target: SpMyo1
# Test: as above
# Method in brief: as §1
row,Binder,SPOT peptide array binding signal intensity
1,VNIPSPSSSPPPIPK,1720

# Biological target: SpNbp2
# Test: as above
# Method in brief: as §1
row,Binder,SPOT peptide array binding signal intensity
1,VNIPSPSSSPPPIPK,≤ 0

# Biological target: SpPex13
# Test: as above
# Method in brief: as §1
row,Binder,SPOT peptide array binding signal intensity
1,VNIPSPSSSPPPIPK,1.5

# Biological target: SpRvs167
# Test: as above
# Method in brief: as §1
row,Binder,SPOT peptide array binding signal intensity
1,VNIPSPSSSPPPIPK,≤ 0

# Biological target: SpSla1-D1-D2
# Test: as above
# Method in brief: as §1
row,Binder,SPOT peptide array binding signal intensity
1,VNIPSPSSSPPPIPK,2

# Biological target: SpSla1-D3
# Test: as above
# Method in brief: as §1
row,Binder,SPOT peptide array binding signal intensity
1,VNIPSPSSSPPPIPK,2
